# Experimental data as given in publication PMC7862700, “An all-to-all approach to the identification of sequence-specific readers for epigenetic DNA modifications on cytosine”.
# Key:
# Assay in all cases: DAPPL (digital affinity profiling via proximity ligation, sequencing); 10 mM Tris-HCl pH 7.5, 50 mM NaCl, 1 mM DTT, 4% glycerol, room temperature, 30 min; GST-TFs on glutathione beads, 16-mer random dsDNA library, 0.1% formaldehyde crosslink after washing; high values mean tight binding
# Settings in all cases: protein: recombinant; tags: N-terminal GST; dsDNA, one strand shown
# FLI1 = molecular target: T1, FLI1 (Homo sapiens, UniProt Q01543 1-452)
# T1 sequence: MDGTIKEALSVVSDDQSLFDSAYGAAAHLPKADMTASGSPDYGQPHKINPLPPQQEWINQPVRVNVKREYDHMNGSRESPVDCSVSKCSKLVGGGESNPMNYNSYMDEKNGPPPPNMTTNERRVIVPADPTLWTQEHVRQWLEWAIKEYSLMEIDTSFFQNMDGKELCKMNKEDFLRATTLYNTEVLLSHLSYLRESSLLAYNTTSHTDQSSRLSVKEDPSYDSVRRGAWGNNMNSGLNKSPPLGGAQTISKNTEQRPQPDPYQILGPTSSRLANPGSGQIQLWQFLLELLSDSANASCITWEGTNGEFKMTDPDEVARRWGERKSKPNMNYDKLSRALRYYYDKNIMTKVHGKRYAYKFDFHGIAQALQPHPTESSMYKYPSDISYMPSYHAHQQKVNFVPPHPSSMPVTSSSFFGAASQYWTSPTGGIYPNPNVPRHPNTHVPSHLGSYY
# In short: (§1)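 Pools of DNA-barcoded human transcription factors, expressed in yeast as GST fusions on glutathione beads and combined with a tag-only sample, were incubated with 200 nmole of a 16-mer random double-stranded DNA library. Incubation took 30 min at room temperature in Tris/NaCl/DTT/glycerol buffer and was followed by washing, 0.1% formaldehyde crosslinking, proximity ligation (BsaI/T4 ligase, 1 h, 37 °C), PCR amplification and sequencing on an Illumina NextSeq500. Binding signal is the ratio of a hexamer's read frequency for a factor to its frequency for the tag-only sample.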
# ELK1 = molecular target: T2, ELK1 (Homo sapiens, UniProt P19419 1-428)
# T2 sequence: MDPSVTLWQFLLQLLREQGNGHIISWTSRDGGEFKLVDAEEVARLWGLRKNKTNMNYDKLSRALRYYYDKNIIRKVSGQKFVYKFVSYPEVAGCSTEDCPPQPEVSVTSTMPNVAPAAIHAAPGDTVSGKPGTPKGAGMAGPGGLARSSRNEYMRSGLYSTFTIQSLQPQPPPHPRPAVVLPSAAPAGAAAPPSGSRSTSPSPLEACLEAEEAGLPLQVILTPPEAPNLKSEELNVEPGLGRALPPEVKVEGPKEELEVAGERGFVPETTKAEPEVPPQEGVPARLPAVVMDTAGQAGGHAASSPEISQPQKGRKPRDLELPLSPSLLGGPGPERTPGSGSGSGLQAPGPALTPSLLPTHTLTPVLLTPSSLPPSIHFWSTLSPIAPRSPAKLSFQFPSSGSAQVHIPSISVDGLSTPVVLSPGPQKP
# In short: as §1
# GABPA = molecular target: T3, GABPA (Homo sapiens, UniProt Q06546 1-454)
# T3 sequence: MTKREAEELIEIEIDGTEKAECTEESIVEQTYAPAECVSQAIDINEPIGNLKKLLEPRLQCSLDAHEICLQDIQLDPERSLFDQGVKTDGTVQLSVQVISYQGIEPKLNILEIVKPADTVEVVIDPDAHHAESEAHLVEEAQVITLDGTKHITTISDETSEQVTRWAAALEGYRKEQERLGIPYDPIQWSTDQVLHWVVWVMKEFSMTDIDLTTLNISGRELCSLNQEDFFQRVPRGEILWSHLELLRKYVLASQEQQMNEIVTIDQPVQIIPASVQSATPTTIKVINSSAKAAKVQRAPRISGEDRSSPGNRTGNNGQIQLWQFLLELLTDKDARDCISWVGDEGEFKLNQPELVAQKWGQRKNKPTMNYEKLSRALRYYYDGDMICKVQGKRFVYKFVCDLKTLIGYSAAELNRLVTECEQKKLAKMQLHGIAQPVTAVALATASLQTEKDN
# In short: as §1
# ERG = molecular target: T4, ERG (Homo sapiens, UniProt P11308 1-479)
# T4 sequence: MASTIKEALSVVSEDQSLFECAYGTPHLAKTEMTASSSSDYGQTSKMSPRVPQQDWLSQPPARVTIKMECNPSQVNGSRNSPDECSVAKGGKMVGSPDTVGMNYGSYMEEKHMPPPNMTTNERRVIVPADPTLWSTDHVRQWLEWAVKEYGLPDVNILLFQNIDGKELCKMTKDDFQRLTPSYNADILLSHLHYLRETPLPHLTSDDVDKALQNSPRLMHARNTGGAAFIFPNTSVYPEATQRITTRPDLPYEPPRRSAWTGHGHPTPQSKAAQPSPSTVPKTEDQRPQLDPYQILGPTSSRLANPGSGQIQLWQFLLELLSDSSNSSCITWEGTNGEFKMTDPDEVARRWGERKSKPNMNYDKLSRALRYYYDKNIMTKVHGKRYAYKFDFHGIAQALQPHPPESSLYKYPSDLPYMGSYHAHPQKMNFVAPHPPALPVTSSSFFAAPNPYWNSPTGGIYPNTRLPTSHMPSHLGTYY
# In short: as §1
# ELF1 = ELF1 (Homo sapiens, UniProt P32519 1-619)
# In short: as §1
# EHF = molecular target: T5, EHF (Homo sapiens, UniProt Q9NZC4 1-300)
# T5 sequence: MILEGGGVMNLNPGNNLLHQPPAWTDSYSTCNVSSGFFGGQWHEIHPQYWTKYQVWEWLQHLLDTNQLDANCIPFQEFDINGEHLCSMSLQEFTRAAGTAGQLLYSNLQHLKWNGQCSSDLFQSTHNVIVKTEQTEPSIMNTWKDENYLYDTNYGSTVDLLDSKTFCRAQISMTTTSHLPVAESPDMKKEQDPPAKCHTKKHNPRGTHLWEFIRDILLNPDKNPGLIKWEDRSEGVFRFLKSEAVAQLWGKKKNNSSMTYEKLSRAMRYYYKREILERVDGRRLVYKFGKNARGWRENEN
# In short: as §1
# SPI1 = SPI1 (Homo sapiens, UniProt P17947 1-270)
# In short: as §1
# SPIB = SPIB (Homo sapiens, UniProt Q01892 1-262)
# In short: as §1
# ELK3 = molecular target: T6, ELK3 (Homo sapiens, UniProt P41970 1-407)
# T6 sequence: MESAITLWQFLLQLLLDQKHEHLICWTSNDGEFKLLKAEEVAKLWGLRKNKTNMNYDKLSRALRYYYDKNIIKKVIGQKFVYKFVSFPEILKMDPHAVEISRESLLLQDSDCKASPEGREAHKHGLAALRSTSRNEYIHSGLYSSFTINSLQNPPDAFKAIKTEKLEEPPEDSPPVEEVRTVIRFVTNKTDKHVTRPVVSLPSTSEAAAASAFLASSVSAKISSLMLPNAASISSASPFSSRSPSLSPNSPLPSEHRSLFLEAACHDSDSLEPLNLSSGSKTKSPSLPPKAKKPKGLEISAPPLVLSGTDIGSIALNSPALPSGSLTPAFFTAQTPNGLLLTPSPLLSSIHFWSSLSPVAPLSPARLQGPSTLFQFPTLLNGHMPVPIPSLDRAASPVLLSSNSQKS
# In short: as §1
# ELF1, sequence (P32519 whole entry): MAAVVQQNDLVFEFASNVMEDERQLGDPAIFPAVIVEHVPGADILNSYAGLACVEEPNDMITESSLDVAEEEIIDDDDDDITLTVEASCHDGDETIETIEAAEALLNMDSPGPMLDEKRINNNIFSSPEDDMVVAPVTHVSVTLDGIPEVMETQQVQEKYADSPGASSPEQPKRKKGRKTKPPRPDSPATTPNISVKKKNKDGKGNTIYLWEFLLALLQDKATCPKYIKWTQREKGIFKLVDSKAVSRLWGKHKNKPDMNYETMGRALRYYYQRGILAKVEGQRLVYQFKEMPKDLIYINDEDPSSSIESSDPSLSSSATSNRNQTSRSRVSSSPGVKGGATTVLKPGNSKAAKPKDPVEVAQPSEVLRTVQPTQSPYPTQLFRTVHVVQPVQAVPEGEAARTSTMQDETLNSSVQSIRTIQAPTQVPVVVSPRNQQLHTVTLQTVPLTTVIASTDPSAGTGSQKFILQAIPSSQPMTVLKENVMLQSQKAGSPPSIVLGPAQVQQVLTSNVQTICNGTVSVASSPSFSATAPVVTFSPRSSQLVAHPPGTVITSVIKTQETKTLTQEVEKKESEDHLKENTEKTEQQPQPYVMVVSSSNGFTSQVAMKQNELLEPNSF
# SPIB, sequence (Q01892 whole entry): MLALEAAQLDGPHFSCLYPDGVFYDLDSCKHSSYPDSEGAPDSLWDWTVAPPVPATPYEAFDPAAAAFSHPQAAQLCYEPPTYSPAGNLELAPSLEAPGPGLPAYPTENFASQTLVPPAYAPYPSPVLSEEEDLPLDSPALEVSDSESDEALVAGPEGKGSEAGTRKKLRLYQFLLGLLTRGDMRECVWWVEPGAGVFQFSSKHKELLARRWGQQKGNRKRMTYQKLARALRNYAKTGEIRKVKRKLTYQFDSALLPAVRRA
sequence,measurement,setting,value
AAAATA,binding signal,FLI1,"1.17 fold enrichment (6-mer frequency, TF over GST control)"
same,binding signal,ELK1,"1.12 fold enrichment (6-mer frequency, TF over GST control)"
same,binding signal,GABPA,"1.18 fold enrichment (6-mer frequency, TF over GST control)"
same,binding signal,ERG,"1.19 fold enrichment (6-mer frequency, TF over GST control)"
same,binding signal,ELF1,"1.19 fold enrichment (6-mer frequency, TF over GST control)"
same,binding signal,EHF,"1.13 fold enrichment (6-mer frequency, TF over GST control)"
same,binding signal,SPI1,"1.18 fold enrichment (6-mer frequency, TF over GST control)"
same,binding signal,SPIB,"1.23 fold enrichment (6-mer frequency, TF over GST control)"
same,binding signal,ELK3,"1.17 fold enrichment (6-mer frequency, TF over GST control)"
